Screening data deposited in PubChem by several laboratories.
LGR2 inh: Drosophila LGR2 receptor signaling inhibition. 380,000 tested, 0.35% active. inhibition, % at 9.99 µM. HEK293 LGR2, CRE-luciferase, bursicon-stimulated, 4 h;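 active means drop in luminescence signal, shown as inhibition above about 50% in the replicate tests, limit read from the data, passing the limit was not always enough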;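 further: agonist challenge used bursicon conditioned medium at about half maximal strength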
HSP90 inh: blocks HSP90-mediated luciferase refolding in reticulocyte lysate; Rabbit reticulocyte lysate, luciferase refolding luminescence, 3 h; 290,000 tested, 0.91% active; inhibition, % at 5.6 µM; AID 1789;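 active means inhibition above the screen-wide mean plus 3 SD, computed separately per campaign, cut at about 16% in these data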;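 further: inhibitors lower the luminescence because luciferase stays unfolded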
TWEAK Fn14 block: TWEAK-Fn14 signaling inhibition. inhibition, % at 10 µM. AID 1159606. TWEAK-stimulated Fn14 reporter cells, luciferase luminescence, 8 h. 360,000 tested, 2% active; in the data active means inhibition above about 50%
TROY signal inh: blocks TROY-dependent signaling in reporter cells; Q293 LMP1-TROYcd NF-kB luciferase reporter, 4 h; inhibition, % at 10 µM; AID 1347056; 360,000 tested, 0.98% active;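 active means compounds whose plate-normalised and pattern-corrected inhibition of the luciferase reporter signal at the single screening dose is 50% or more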
HSP90 inh confirm: confirmation of HSP90 inhibitors. inhibition, % at 5.9 µM. rabbit reticulocyte lysate, luciferase refolding luminescence, 3 h. shares compounds with HSP90 inh. 2,300 tested, 64% active; in the data active means inhibition above about 18%
FLuc counter: firefly luciferase inhibition, HSP90 counter-screen | inhibition, % at 5.9 µM | purified native firefly luciferase, luminescence | 2,300 tested, 48% active | shares compounds with HSP90 inh;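 active means inhibition above the mean inhibition of all tested sample wells plus 3 SD, cut at about 10% in these data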
Target sequence (P08659 whole entry, looked up): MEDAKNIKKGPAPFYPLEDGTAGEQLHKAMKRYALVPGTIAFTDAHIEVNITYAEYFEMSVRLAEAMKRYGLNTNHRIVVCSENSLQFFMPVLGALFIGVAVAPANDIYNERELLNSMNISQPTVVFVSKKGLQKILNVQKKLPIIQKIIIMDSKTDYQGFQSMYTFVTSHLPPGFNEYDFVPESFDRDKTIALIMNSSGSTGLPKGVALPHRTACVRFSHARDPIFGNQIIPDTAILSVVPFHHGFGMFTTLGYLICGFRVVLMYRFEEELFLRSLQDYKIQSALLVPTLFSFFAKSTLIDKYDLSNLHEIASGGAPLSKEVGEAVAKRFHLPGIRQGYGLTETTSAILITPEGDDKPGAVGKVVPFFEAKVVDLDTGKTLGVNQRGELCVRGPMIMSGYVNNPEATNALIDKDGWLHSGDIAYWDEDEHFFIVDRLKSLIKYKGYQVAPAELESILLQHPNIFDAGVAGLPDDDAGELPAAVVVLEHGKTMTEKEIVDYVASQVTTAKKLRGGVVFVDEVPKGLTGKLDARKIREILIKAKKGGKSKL
Hits are given with their value; - = inactive; ? = inconclusive; . = not tested or not shown. Shown are actives, neighbours in structure and some others; about 2.2% of the full set was active somewhere.

SMILES | LGR2 inh | HSP90 inh | TWEAK Fn14 block | TROY signal inh | HSP90 inh confirm | FLuc counter
COc1ccc(CNC(=S)Nc2ccc(-c3ccccc3)cc2)cc1 | - | - | - | - | . | .
C[C@@H]1CN([C@H](C)CO)C(=O)c2cc(NS(C)(=O)=O)ccc2O[C@@H](C)CCCCO[C@H]1CN(C)S(=O)(=O)c1ccc(F)cc1 | - | . | . | . | . | .
CSCCC(NC(=O)C1CCCCC1)c1nc2ccccc2[nH]1 (stereo not given) | - | - | - | - | . | .
CCn1c(-c2ccccc2)csc1=Nc1ccc(S(=O)(=O)O)cc1 | - | - | - | - | . | .
Cc1ccccc1Oc1nc2c(C)cccn2c(=O)c1/C=C(\C#N)C(=O)NC1CCS(=O)(=O)C1 (stereo not given) | - | 17 | - | - | 26 | -
CCC(=O)N(C)C[C@H]1Oc2ncc(-c3ccc(C(=O)N(C)C)cc3)cc2C(=O)N([C@@H](C)CO)C[C@H]1C | - | . | . | . | . | .
CCOC(=O)C1CCN(c2ccc(Cl)nn2)CC1 | - | - | - | - | . | .
O=[N+]([O-])c1ccc(S(=O)(=O)N2CCN(c3ccccn3)CC2)cc1 | . | . | - | - | . | .
COc1ccc(S(=O)(=O)Nc2cccc(S(=O)(=O)N3CCCCC3)c2)cc1 | - | . | - | - | . | .
Cc1ccc(C2NC(=O)NC3=C2CCc2ccccc23)cc1 (stereo not given) | - | 23 | 79 | 69 | 52 | 67
Fc1ccc(-n2nnc(-c3nccs3)n2)cc1 | - | 20 | - | - | 32 | 25
COc1ccc(-n2ncc3c(NC(C)C)ncnc32)cc1 | . | 17.1 | 63.6 | - | 43.3 | 31.2
CCC(=O)N1CC2(CCN(Cc3cncnc3)CC2)c2c([nH]c3cc(OC)ccc23)[C@H]1CO | - | . | . | . | . | .
Cc1cccc(N2CCN(C(=O)C3CCN(S(=O)(=O)c4cccc5cccnc45)CC3)CC2C)c1 (stereo not given) | - | . | - | - | . | .
O=C(NCCc1ccccc1)c1ccccc1Cl | 58 | 43 | 78 | - | 58 | 50
N#CC1(C#N)COC23CCCCC2C1(C#N)C(=N)O3 (stereo not given) | . | 18 | - | - | - | -
Cc1noc(C)c1S(=O)(=O)N(C)C[C@H]1OCCCC[C@H](C)Oc2ccc(NS(=O)(=O)c3ccccc3)cc2C(=O)N([C@H](C)CO)C[C@H]1C | - | . | . | . | . | .
CCOc1ccc(OCc2ccc(C(=O)N3N=C(C(F)F)CC3(O)C(F)F)o2)cc1 (stereo not given) | - | 28 | - | - | - | -
Nc1nnnn1/N=C/C=C/c1ccccc1 | - | - | - | - | . | .
C[C@H]1CN([C@@H](C)CO)S(=O)(=O)c2ccc(C3=CCCCC3)cc2O[C@@H]1CN(C)Cc1ccncc1 | - | . | . | . | . | .
CN(C)c1cccc2c(/C=N/O)ccc(N(C)C)c12 | - | 52.0 | - | - | - | -
C[C@@H]1CN([C@H](C)CO)C(=O)Cc2cc(NC(=O)CCC(F)(F)F)ccc2O[C@@H]1CN(C)C(=O)Nc1ccc(C(F)(F)F)cc1 | - | . | . | . | . | .
COc1ccc(C(=O)Nn2c(SCC(=O)NCc3ccccc3)nc3ccccc3c2=O)cc1 | . | 68.3 | 85.1 | 77.7 | 49.5 | 49.0
O=C(C1CC1)N1C[C@@H]2[C@H](c3ccccc31)[C@@H](CO)N2C(=O)Nc1cccc(F)c1 | - | . | . | . | . | .
Cc1cc(CN2CCCCC2)oc1C(=O)O | - | - | - | - | . | .
SMILES | LGR2 inh | HSP90 inh | TWEAK Fn14 block | TROY signal inh | HSP90 inh confirm | FLuc counter
CC(C)(C)c1ccc(-c2nc(-c3ccncc3)no2)cc1 | ? | 20.3 | 78.8 | 72.4 | 33.4 | 32.4
COc1cc(/C=C/c2noc(-c3ccccc3O)n2)cc(OC)c1OC | - | - | - | - | . | .
CC(C)c1ccc(OCc2ccc(C(=O)N3CCCC3)o2)cc1 | - | 17 | - | - | 24 | -
CCOC(=O)/C(C#N)=C/C=C1/C=CC=CN1C | . | - | - | - | . | .
O=C(NC(=O)c1ccccc1O)c1ccc2c(c1)CCO2 | . | 19.1 | 53.8 | - | 24.3 | -
O=C(Nc1ccc2ccccc2c1)c1ccccc1O | 76.2 | 39.1 | 90.2 | 58.9 | 53.7 | 45.6
CCNC(=O)[C@H]1[C@H](CO)[C@H]2Cn3c(ccc(-c4cncnc4)c3=O)[C@H]2N1C(=O)c1ccccc1F | - | . | . | . | . | .
O=C(COC(=O)c1ccc(N2CCCC2=O)cc1)c1ccccc1 | - | 18 | - | - | 27 | -
C[C@H]1CN([C@@H](C)CO)C(=O)Cc2cc(NC(=O)CCCCCC(=O)Nc3ccccc3N)ccc2O[C@@H]1CN(C)C(=O)Nc1cccc2ccccc12 | - | . | . | . | . | .
COc1ccc(C(=O)Nn2c(SCC(=O)NCC3CCCO3)nc3ccccc3c2=O)cc1 (stereo not given) | . | 62.7 | 95.2 | 77.6 | 77.8 | 71.6
O=C(CSc1nnc(-c2cccnc2)o1)Nc1ccc(Br)cc1 | - | 18 | - | - | - | -
CC(C)C[C@H](NC(=O)c1[nH]cnc1C(=O)Nc1ccc(CNC(=O)OC(C)(C)C)cc1)C(=O)OCc1ccccc1 | - | . | - | - | . | .
C[C@@H](NC(=O)C[C@H]1CC[C@H](NC(=O)C2CCC2)[C@@H](CO)O1)c1ccccc1 | - | . | . | . | . | .
c1ccc2sc(-c3ccc4c(c3)OCO4)nc2c1 | . | 19.0 | 74.2 | - | 59.7 | 55.8
C(=N\Nc1ccc2ccccc2n1)/c1ccc2c(c1)OCCO2 | 88 | 68 | 101 | 88 | 93 | 92
Cc1ccc(-c2nc3n(n2)Cc2ccccc2-3)cc1 | . | 21.5 | 94.0 | 58.0 | 66.9 | 61.1
Cn1c(SCC(=O)N2CCOCC2)nnc1-c1ccncc1 | - | - | - | - | . | .
C[C@@H]1CN([C@@H](C)CO)C(=O)Cc2cc(NS(=O)(=O)c3ccc(Cl)cc3)ccc2O[C@H]1CN(C)S(C)(=O)=O | - | . | . | . | . | .
C[C@H](CO)N1C[C@H](C)[C@H](CN(C)Cc2ccncc2)Oc2c(NS(=O)(=O)c3ccc(Cl)cc3)cccc2C1=O | - | . | . | . | . | .
Clc1ccc(-n2ncc3c(NCCN4CCOCC4)ncnc32)cc1 | . | 44.2 | 83.0 | 67.0 | 50.1 | 41.8
Cc1oc(-c2ccc(-c3ccccc3)cc2)nc1CN(CCO)C(C)C | - | 85.2 | 64.9 | - | 93.5 | 21.0
COCC(=O)N1C[C@@H](C)[C@H](OC)CN(C)C(=O)c2ccc(NC(=O)c3ccc(F)cc3)cc2OC[C@@H]1C | - | . | . | . | . | .
C[C@H]1CN([C@@H](C)CO)C(=O)c2cc(C3=CCCC3)cnc2O[C@@H]1CN(C)C(=O)Cc1ccncc1 | - | . | . | . | . | .
CC(C)(O)C1Cc2cc(/C=C/C(=O)O)c(O)cc2O1 (stereo not given) | - | 27.5 | - | - | - | -
Cn1nc(-c2ccc(Cl)cc2)nc2c(=O)n(C)c(=O)nc1-2 | . | 95 | . | . | 97 | 90
O=C(c1ccc(COc2ccc(Br)cc2)o1)N1N=C(C(F)F)CC1(O)C(F)F (stereo not given) | . | - | - | - | . | .
CCOC(=O)c1ccc(-n2c(CN3CCN(CC)CC3)nc3ccc([N+](=O)[O-])cc3c2=O)cc1 | - | - | - | - | . | .
CCOC(=O)c1c(S(=O)(=O)N2CCCC(C(=O)Nc3cccc(C)n3)C2)c(C)n(C)c1C (stereo not given) | - | 21.0 | - | - | - | -
Cc1cc(O)c(N)c(C)c1Cl | - | 43 | - | - | 81 | -
c1csc(-c2ccc(N3CCOCC3)nn2)c1 | - | 28 | - | - | 34 | 17
